# Laboratory results reported in PMC5913336, “True equilibrium measurement of transcription factor-DNA binding affinities using automated polarization microscopy”.
# Columns and labels:
# Assay in all cases: FP; 33 mM phosphate pH 7.0, 90 mM NaCl, 0.01% Tween 20, 0.1 mM DTT, 0.5% agarose; room temperature
# Hb = target: T1, Hb (Drosophila melanogaster, UniProt P05084 225-364); conditions: tags: N-GST (pGEX-6P-1, kept); dsDNA, one strand shown
# T1 sequence: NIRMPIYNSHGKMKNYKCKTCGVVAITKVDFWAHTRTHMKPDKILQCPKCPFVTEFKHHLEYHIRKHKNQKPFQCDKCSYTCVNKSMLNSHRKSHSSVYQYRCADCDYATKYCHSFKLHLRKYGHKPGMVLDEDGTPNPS
# Br = target: T2, Br (Drosophila melanogaster, UniProt Q24206 697-775); conditions: tags: N-GST (pGEX-6P-1, kept); dsDNA, one strand shown
# T2 sequence: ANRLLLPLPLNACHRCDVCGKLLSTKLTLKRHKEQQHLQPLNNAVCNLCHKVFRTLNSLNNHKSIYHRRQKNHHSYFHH
# Hkb = target: T3, Hkb (Drosophila melanogaster, UniProt Q9VN10 181-296); conditions: tags: N-GST (pGEX-6P-1, kept); dsDNA, one strand shown
# T3 sequence: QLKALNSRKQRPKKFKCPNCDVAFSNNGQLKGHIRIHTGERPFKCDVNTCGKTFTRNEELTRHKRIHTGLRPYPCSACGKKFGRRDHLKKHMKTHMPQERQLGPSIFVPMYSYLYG
# EcR = target: T4, EcR (Drosophila melanogaster, UniProt P34021 251-348); conditions: tags: N-GST (pGEX-6P-1, kept); dsDNA, one strand shown
# T4 sequence: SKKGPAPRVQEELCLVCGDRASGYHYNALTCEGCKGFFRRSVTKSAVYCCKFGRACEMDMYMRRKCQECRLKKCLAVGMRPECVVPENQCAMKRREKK
# Gsc = Gsc (Drosophila melanogaster, UniProt P54366 267-356); conditions: tags: N-GST (pGEX-6P-1, kept); dsDNA, one strand shown
# Ttk-PF = Ttk-PF (Drosophila melanogaster, UniProt P17789 499-564); conditions: dsDNA, one strand shown
# Cic = Cic (Drosophila melanogaster, UniProt Q9U1H0 483-565); conditions: tags: N-GST (pGEX-6P-1, kept); dsDNA, one strand shown
# Sequence of Gsc (P54366 267-356): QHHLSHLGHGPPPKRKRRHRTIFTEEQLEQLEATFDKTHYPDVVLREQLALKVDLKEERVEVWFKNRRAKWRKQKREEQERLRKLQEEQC
sequence,measurement,setting,value
GGTTTTTTAGGC,binding signal,Hb,1.46 Kd / Kd of best base at the position
AGTTTTTTAGGG,binding signal,Hb,1.25 Kd / Kd of best base at the position
AGGTTTTTAGGC,binding signal,Hb,1.26 Kd / Kd of best base at the position
AGTCTTTTAGGC,binding signal,Hb,8.66 Kd / Kd of best base at the position
AGTTTTTTAGCC,binding signal,Hb,1.11 Kd / Kd of best base at the position
AGTTTTTTAGTC,binding signal,Hb,1.14 Kd / Kd of best base at the position
AATTTTTTAGGC,binding signal,Hb,1.04 Kd / Kd of best base at the position
AGTTTTTCAGGC,binding signal,Hb,10.3 Kd / Kd of best base at the position
AGTTTTTTTGGC,binding signal,Hb,6.04 Kd / Kd of best base at the position
AGTTTTTTAAGC,binding signal,Hb,1.31 Kd / Kd of best base at the position
AGTTTTTTAGAC,binding signal,Hb,1.59 Kd / Kd of best base at the position
ACTTTTTTAGGC,binding signal,Hb,1.03 Kd / Kd of best base at the position
GGAATTAGAAAAA,binding signal,Br,1.22 Kd / Kd of best base at the position
AGTTTATTAGGC,binding signal,Hb,11 Kd / Kd of best base at the position
AGTGTTTTAGGC,binding signal,Hb,6.19 Kd / Kd of best base at the position
AGTTTTTTAGGT,binding signal,Hb,1.01 Kd / Kd of best base at the position
GGATTTAGAAAAC,binding signal,Br,2.42 Kd / Kd of best base at the position
AGTTCTTTAGGC,binding signal,Hb,13.1 Kd / Kd of best base at the position
CGTTTTTTAGGC,binding signal,Hb,1.23 Kd / Kd of best base at the position
AGTATTTTAGGC,binding signal,Hb,8.15 Kd / Kd of best base at the position
AGCTTTTTAGGC,binding signal,Hb,2.23 Kd / Kd of best base at the position
GGAATTATAAAAC,binding signal,Br,59.2 Kd / Kd of best base at the position
AGTTTCTTAGGC,binding signal,Hb,9.31 Kd / Kd of best base at the position
GGAAGTAGAAAAC,binding signal,Br,40.3 Kd / Kd of best base at the position
GGAATTAGACAAC,binding signal,Br,3.07 Kd / Kd of best base at the position
AGTTTTTTAGGC,Kd,Hb,~12.5 nM
AGTTTTGTAGGC,binding signal,Hb,9.72 Kd / Kd of best base at the position
AGTTTTTTCGGC,binding signal,Hb,5.64 Kd / Kd of best base at the position
AGTTATTTAGGC,binding signal,Hb,10.2 Kd / Kd of best base at the position
AGTTTTTTATGC,binding signal,Hb,1.04 Kd / Kd of best base at the position
AGTTTTTTAGGA,binding signal,Hb,1.46 Kd / Kd of best base at the position
GGAAATAGAAAAC,binding signal,Br,7.11 Kd / Kd of best base at the position
AGATTTTTAGGC,binding signal,Hb,3.22 Kd / Kd of best base at the position
AGTTTTTTACGC,binding signal,Hb,1.61 Kd / Kd of best base at the position
AGTTGTTTAGGC,binding signal,Hb,9.25 Kd / Kd of best base at the position
AGTTTTTAAGGC,binding signal,Hb,9.25 Kd / Kd of best base at the position
AGTTTTATAGGC,binding signal,Hb,9.8 Kd / Kd of best base at the position
TGTTTTTTAGGC,binding signal,Hb,1.1 Kd / Kd of best base at the position
GGAATTTGAAAAC,binding signal,Br,23.5 Kd / Kd of best base at the position
AAAGGGCGTGAT,binding signal,Hkb,3.42 Kd / Kd of best base at the position
AAGGGGCGCGAT,binding signal,Hkb,170 Kd / Kd of best base at the position
GAATGACCCCGAC,binding signal,EcR,1.46 Kd / Kd of best base at the position
GAATTACCCCTAC,binding signal,EcR,11.6 Kd / Kd of best base at the position
GAGTGACCCCTAC,binding signal,EcR,1.99 Kd / Kd of best base at the position
GAATGACACCTAC,binding signal,EcR,4.55 Kd / Kd of best base at the position
GAATGACCCATAC,binding signal,EcR,2.6 Kd / Kd of best base at the position
GAATGCCCCCTAC,binding signal,EcR,3.38 Kd / Kd of best base at the position
GAATAACCCCTAC,binding signal,EcR,3.47 Kd / Kd of best base at the position
GAATGAGCCCTAC,binding signal,EcR,12.7 Kd / Kd of best base at the position
GAATGACCCCTCC,binding signal,EcR,1.29 Kd / Kd of best base at the position
GGATGACCCCTAC,binding signal,EcR,1.78 Kd / Kd of best base at the position
GCATGACCCCTAC,binding signal,EcR,2.1 Kd / Kd of best base at the position
AAATGACCCCTAC,binding signal,EcR,1.94 Kd / Kd of best base at the position
GAATGACCCCTTC,binding signal,EcR,1.34 Kd / Kd of best base at the position
GAATGACCCCTAA,binding signal,EcR,1.25 Kd / Kd of best base at the position
GTATGACCCCTAC,binding signal,EcR,1.76 Kd / Kd of best base at the position
GAATGACCGCTAC,binding signal,EcR,2.37 Kd / Kd of best base at the position
GAATGAACCCTAC,binding signal,EcR,1.84 Kd / Kd of best base at the position
GAACGACCCCTAC,binding signal,EcR,3.06 Kd / Kd of best base at the position
GAATCACCCCTAC,binding signal,EcR,9.57 Kd / Kd of best base at the position
GAATGACGCCTAC,binding signal,EcR,19.5 Kd / Kd of best base at the position
GAATGACCTCTAC,binding signal,EcR,1.03 Kd / Kd of best base at the position
GAATGACCACTAC,binding signal,EcR,5.04 Kd / Kd of best base at the position
GAATGACCCCTAC,Kd,EcR,~23.7 nM
GAATGACCCCTAT,binding signal,EcR,1.25 Kd / Kd of best base at the position
GAATGACCCGTAC,binding signal,EcR,2.06 Kd / Kd of best base at the position
GAATGACCCCAAC,binding signal,EcR,1.46 Kd / Kd of best base at the position
GAATGACCCCTAG,binding signal,EcR,1.29 Kd / Kd of best base at the position
GAATGACTCCTAC,binding signal,EcR,7.37 Kd / Kd of best base at the position
GAATGACCCTTAC,binding signal,EcR,1.59 Kd / Kd of best base at the position
GAAGGACCCCTAC,binding signal,EcR,10 Kd / Kd of best base at the position
GAAAGACCCCTAC,binding signal,EcR,8.21 Kd / Kd of best base at the position
GAATGACCCCTGC,binding signal,EcR,1.47 Kd / Kd of best base at the position
GACTGACCCCTAC,binding signal,EcR,2.46 Kd / Kd of best base at the position
TAATGACCCCTAC,binding signal,EcR,1.83 Kd / Kd of best base at the position
GAATGTCCCCTAC,binding signal,EcR,6.26 Kd / Kd of best base at the position
GAATGGCCCCTAC,binding signal,EcR,5.84 Kd / Kd of best base at the position
GAATGATCCCTAC,binding signal,EcR,9.3 Kd / Kd of best base at the position
GAATGACCCCCAC,binding signal,EcR,1.69 Kd / Kd of best base at the position
GATTGACCCCTAC,binding signal,EcR,1.87 Kd / Kd of best base at the position
CAATGACCCCTAC,binding signal,EcR,1.8 Kd / Kd of best base at the position
ACTTAATCCGAT,binding signal,Gsc,10.4 Kd / Kd of best base at the position
TCTCCAGGATAAC,binding signal,Ttk-PF,3.54 Kd / Kd of best base at the position
AGTTGAATGGGGT,binding signal,Cic,1.69 Kd / Kd of best base at the position
